Holding throughout (test): BK channel mutant inhibitors and activators – cell-based, U2OS BacMam, thallium flux, beta subunits, selectivity assay, profiling panel (AID 1259406);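 note: initial slope of Thallos dye fluorescence rise after thallium is added; log ratio against the mean of 0.3% DMSO vehicle wells on the same plate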
One experiment relates to F380Y. To be noted: U2OS BacMam BK variants, at 30 µM.
The subject of a further experiment is F380Y/beta1. The conditions noted are these: U2OS BacMam BK variants, at 30 µM.
A further experiment concerns F380Y/beta2Delta. To be noted: U2OS BacMam BK variants, at 30 µM.
A further experiment deals with F380Y/beta4. To be noted: U2OS BacMam BK variants, at 30 µM.
Experiment [1] addresses Calcium-activated potassium channel subunit alpha-1 (Homo sapiens) + Leucine-rich repeat-containing protein 26 (Homo sapiens) (UniProt Q12791+Q2I0M4). The conditions noted are these: U2OS BacMam BK variants, F380Y/Slo1WT/gamma1, at 30 µM.
The next experiment concerns R275C. The conditions noted are these: U2OS BacMam BK variants, at 30 µM.
The subject of another experiment is R275C/beta1. The conditions noted are these: U2OS BacMam BK variants, at 30 µM.
A further experiment deals with R275C/beta2Delta. The conditions noted are these: U2OS BacMam BK variants, at 30 µM.
A further experiment concerns R275C/beta4. The conditions noted are these: U2OS BacMam BK variants, at 30 µM.
The test system of a further experiment is R275C/Slo1WT/beta2. The conditions noted are these: U2OS BacMam BK variants, at 30 µM.

Values without a mark were called inactive. Active and inactive are the calls of the source.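 Rule for the calls: active = thallium flux through the channel raised or lowered by more than 3 SD from vehicle-only wells, actives on both sides; inactive = the rest.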

Chain of Calcium-activated potassium channel subunit alpha-1 (Homo sapiens) + Leucine-rich repeat-containing protein 26 (Homo sapiens) (Q2I0M4 whole entry, looked up, one chain of several): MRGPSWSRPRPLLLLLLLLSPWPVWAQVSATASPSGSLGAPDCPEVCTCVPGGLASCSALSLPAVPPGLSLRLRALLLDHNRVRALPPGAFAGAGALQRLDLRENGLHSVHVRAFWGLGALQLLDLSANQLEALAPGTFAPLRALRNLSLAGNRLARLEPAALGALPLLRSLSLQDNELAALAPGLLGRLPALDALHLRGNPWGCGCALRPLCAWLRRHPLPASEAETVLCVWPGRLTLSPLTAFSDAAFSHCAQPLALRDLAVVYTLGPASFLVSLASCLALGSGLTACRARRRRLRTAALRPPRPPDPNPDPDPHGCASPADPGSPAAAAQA

Take `CC(C)C1COC(c2cccc(C3=NC(C(C)C)CO3)n2)=N1` (stereo not given): the log fold change Tl+ flux is -0.0154 in the experiment with F380Y; 0.0433 in the experiment on F380Y/beta1; 0.00332 in the experiment with F380Y/beta2Delta; 0.0308 with F380Y/beta4; 0.0138 in experiment [1]; -0.00894 in the experiment on R275C. Also, the log fold change Tl+ flux in the experiment with R275C/beta1 was 0.00883; with R275C/beta2Delta, -0.00732; in the experiment on R275C/beta4, -0.00827; in the experiment with R275C/Slo1WT/beta2 it was 0.043.
`O=C(Cn1ccc(C(F)(F)F)n1)c1ccc(Cl)cc1`: the log fold change Tl+ flux is 0.0102 in the experiment on F380Y; 0.0189 with F380Y/beta1; -0.0159 in the experiment on F380Y/beta2Delta; 0.0229 in the experiment with F380Y/beta4; -0.00441 in experiment [1]; 0.00925 in the experiment on R275C. Moreover, the log fold change Tl+ flux in the experiment with R275C/beta1 is 0.0122; in the experiment on R275C/beta2Delta, -0.0132; with R275C/beta4, 0.0276; with R275C/Slo1WT/beta2 it was 0.0269.
Take `O=C(OCCSc1sccc1[N+](=O)[O-])c1ccc(Cl)cc1`: the log fold change Tl+ flux in the experiment with F380Y was -0.00334; in the experiment with F380Y/beta1 it was -0.009; in the experiment with F380Y/beta2Delta, 0.0128; in the experiment with F380Y/beta4, -0.0285; in experiment [1], -0.0095; in the experiment on R275C it was 0.0114. Besides, the log fold change Tl+ flux in the experiment on R275C/beta1 was -0.0166; in the experiment on R275C/beta2Delta, 0.0149; with R275C/beta4 it was -0.01; in the experiment with R275C/Slo1WT/beta2 it was 0.0278.
For `CSC(=S)NNC(=O)c1ccc(C(F)(F)F)cc1`, the log fold change Tl+ flux is 0.0858 in the experiment with F380Y; 0.233 (active) in the experiment on F380Y/beta1; 0.0998 with F380Y/beta2Delta; 0.29 (active) in the experiment with F380Y/beta4; 0.1 in experiment [1]; 0.134 (active) in the experiment on R275C. In addition, the log fold change Tl+ flux in the experiment with R275C/beta1 was 0.158 (active); in the experiment on R275C/beta2Delta it was 0.0788; in the experiment on R275C/beta4, 0.305 (active); in the experiment on R275C/Slo1WT/beta2, 0.232 (active).
For the compound `CS(=O)(=O)NNc1c(Cl)cc(Cl)cc1Cl`, the log fold change Tl+ flux in the experiment on F380Y was 0.00053; in the experiment on F380Y/beta1, -0.000501; in the experiment on F380Y/beta2Delta, -0.00312; with F380Y/beta4 it was 0.0402; in experiment [1], 0.016; in the experiment with R275C, 0.0374. In addition, the log fold change Tl+ flux in the experiment on R275C/beta1 was -0.0143; in the experiment with R275C/beta2Delta, 0.00102; with R275C/beta4 it was 0.0275; in the experiment with R275C/Slo1WT/beta2, 0.0607.
Turning to `N#CC1=C(Nc2ccccc2Cl)SC(c2ccncc2)NC1=O` (stereo not given), the log fold change Tl+ flux with F380Y was -0.0226; in the experiment with F380Y/beta1, 0.0482; in the experiment on F380Y/beta2Delta it was 0.0198; in the experiment on F380Y/beta4, -0.00461; in experiment [1], 0.0291; in the experiment with R275C it was 0.0616. For the same compound, the log fold change Tl+ flux is 0.0544 with R275C/beta1, 0.0222 in the experiment with R275C/beta2Delta, 0.0286 in the experiment with R275C/beta4 and 0.0417 in the experiment on R275C/Slo1WT/beta2.
For `Cc1ccc(S(=O)(=O)N2Cc3ccccc3C(C)CC23CCCCC3)cc1` (stereo not given), the log fold change Tl+ flux in the experiment on F380Y is -0.0732; with F380Y/beta1, -0.033; in the experiment on F380Y/beta2Delta it was -0.0539; in the experiment on F380Y/beta4, -0.175 (active); in experiment [1], -0.0898; with R275C, -0.0799 (active). For the same compound, the log fold change Tl+ flux in the experiment with R275C/beta1 was -0.119 (active); with R275C/beta2Delta it was -0.0411; in the experiment with R275C/beta4, -0.0534; with R275C/Slo1WT/beta2, 0.009.
As for `Cc1nn(-c2ccccc2)nc1C(=O)NNC(=O)CSCc1cccc2ccccc12`, the log fold change Tl+ flux with F380Y was 0.029; in the experiment on F380Y/beta1 it was 0.0449; with F380Y/beta2Delta, 0.0266; in the experiment on F380Y/beta4, -0.00465; in [1], -0.0205; in the experiment with R275C it was 0.0152. The log fold change Tl+ flux in the experiment with R275C/beta1 was 0.0429; in the experiment on R275C/beta2Delta it was -0.0226; with R275C/beta4, 0.097 (active); in the experiment on R275C/Slo1WT/beta2, 0.0123.
Regarding `CCCn1c(=O)c(Br)cn(-c2ccccc2C)c1=O`, the log fold change Tl+ flux was -0.00732 with F380Y; -0.0448 in the experiment on F380Y/beta1; -0.0565 in the experiment with F380Y/beta2Delta; 0.00537 in the experiment with F380Y/beta4; -0.011 in experiment [1]; 0.0371 in the experiment on R275C. Besides, the log fold change Tl+ flux in the experiment on R275C/beta1 was 0.0334; in the experiment on R275C/beta2Delta, -0.00562; in the experiment on R275C/beta4, 0.00534; in the experiment with R275C/Slo1WT/beta2, 0.0347.
As to `Cc1ccc(-c2nc(N=CNOC(=O)c3ccc([N+](=O)[O-])cc3)sc2C)cc1Cl`, the log fold change Tl+ flux with F380Y is 0.0323; in the experiment with F380Y/beta1 it was 0.126 (active); in the experiment with F380Y/beta2Delta, 0.0425; in the experiment with F380Y/beta4, 0.147 (active); in experiment [1], 0.102; with R275C, 0.00635. In addition, the log fold change Tl+ flux in the experiment with R275C/beta1 is 0.0986; in the experiment with R275C/beta2Delta, 0.13 (active); in the experiment on R275C/beta4, 0.142 (active); in the experiment with R275C/Slo1WT/beta2 it was 0.0243.
On to `CCSc1ccc(-c2noc(C(C)(C)C)n2)cn1`, for which the log fold change Tl+ flux is 0.0439 with F380Y; 0.0323 with F380Y/beta1; -0.00176 in the experiment with F380Y/beta2Delta; 0.0153 with F380Y/beta4; -0.00182 in [1]; 0.0189 in the experiment on R275C. Besides, the log fold change Tl+ flux in the experiment on R275C/beta1 is 0.0241; in the experiment with R275C/beta2Delta it was -0.0201; in the experiment on R275C/beta4, 0.031; with R275C/Slo1WT/beta2 it was -0.00966.
With `CS(=O)(=NS(=O)(=O)c1ccc(OC(F)(F)F)cc1)c1ccccc1` (stereo not given), the log fold change Tl+ flux is 0.0244 in the experiment with F380Y; -0.0162 with F380Y/beta1; 0.018 in the experiment with F380Y/beta2Delta; -0.00984 with F380Y/beta4; 0.0614 in experiment [1]; 0.00979 in the experiment on R275C. Also, the log fold change Tl+ flux was -0.0151 in the experiment with R275C/beta1, 0.00446 in the experiment on R275C/beta2Delta, 0.0404 in the experiment with R275C/beta4 and 0.0068 in the experiment on R275C/Slo1WT/beta2.
With `O=[N+]([O-])c1ccc(N2CCSCC2)cc1O`, the log fold change Tl+ flux was -0.0426 with F380Y; -0.0279 with F380Y/beta1; -0.0262 with F380Y/beta2Delta; 0.012 in the experiment on F380Y/beta4; 0.0289 in experiment [1]; -0.00302 in the experiment on R275C. Moreover, the log fold change Tl+ flux was -0.0429 in the experiment on R275C/beta1, -0.0453 in the experiment on R275C/beta2Delta, -0.0292 with R275C/beta4 and 0.0333 in the experiment with R275C/Slo1WT/beta2.
`COc1ccc(C(C)=NO)cc1CN1CCCC1`: the log fold change Tl+ flux was 0.00748 with F380Y; 0.0291 in the experiment on F380Y/beta1; 0.0236 in the experiment with F380Y/beta2Delta; 0.062 in the experiment on F380Y/beta4; 0.0507 in [1]; 0.0203 with R275C. The log fold change Tl+ flux is 0.0511 in the experiment with R275C/beta1, -0.0181 in the experiment on R275C/beta2Delta, -0.0237 with R275C/beta4 and 0.0863 in the experiment with R275C/Slo1WT/beta2.

Source of the values: PubChem BioAssay.
